Env fusion inh: HIV envelope-mediated fusion inhibition | inhibition, % at 12.3 µM | 360,000 tested, 1.1% active | HeLa-JRFL Env/CEM21 cell fusion, luciferase;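 active = mean replicate inhibition score of at least 50 and every replicate individually at or above 50; inconclusive = only one of the two criteria met; inactive = mean below 50 and not all replicates reaching 50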
Shn3 3UTR inh: reduces Shn3 3'UTR luciferase signal in osteoblasts; Clone20 osteoblast Shn3 3'UTR firefly luciferase, 24 h; inhibition, % at 12.5 µM; AID 588674; 360,000 tested, 0.52% active;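 active = mean inhibition of at least 75% with every replicate also reaching 75%; inconclusive = mean inhibition at least 75% but some replicate below; inactive = mean inhibition below 75%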
NSD2 HMT inh: inhibitors of human histone methyltransferase NSD2. inhibition, % at 12.5 µM. O96028. NSD2 peptide methylation, AlphaScreen, 120 min. 310,000 tested, 0.54% active; in the data active = inhibition above about 50%
EBV LMP1 NFkB: inhibitors of Epstein-Barr LMP1-induced NF-kappaB reporter; LMP1-induced NF-kappaB luciferase reporter cells, luminescence; inhibition, % at 12.5 µM; 350,000 tested, 0.69% active; in the data active = inhibition above about 41%; inconclusive = no clear call, values can overlap the other calls
PAX8 inh HTS: PAX8 transcriptional activity inhibition; RMG-I TPO-luciferase reporter, SteadyGlo, 24 h; inhibition, % at 12.6 µM; 360,000 tested, 1.2% active; AID 652154;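 active = mean replicate inhibition at least 60% with every replicate also reaching 60%; inconclusive = only one of the two criteria is met; inactive = mean below 60% and not all replicates reaching 60%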;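 note: luciferase light reporting Pax8 driven TPO promoter activity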
Glyco luc inh: blocks N-linked glycosylation in D54 reporter cells | D54 ERlucT glycosylation luciferase reporter, 24 h; percent of 100 nM tunicamycin response | AID 588692 | reporter increase, % at 12.5 µM | 360,000 tested, 0.23% active;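 active = mean luciferase reporter signal, scaled so untreated is 0 and the glycosylation-blocking control 100, at or above a set limit in every replicate; inconclusive = mean reaches the limit but not every replicate does; inactive = mean below the limit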;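 note: luciferase carries N-glycosylation sites so blocking glycosylation raises the light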
Large screens that a line does not name were inactive; [ ] = remark or other dose. Most compounds without a hit are left out; they make up all but 2.8% or so of the library.

Cc1cc(-n2c(SCC(=O)NCCC3=CCCCC3)nc3n[nH]c(C)c3c2=N)ccc1Cl	PAX8 inh HTS 88, Glyco luc inh 59
CO[C@H]1CN(C)C(=O)c2ccc(NS(=O)(=O)c3ccc(-c4ccccc4)cc3)cc2OC[C@@H](C)NC[C@@H]1C	none (no result: Env fusion inh, Shn3 3UTR inh, NSD2 HMT inh, EBV LMP1 NFkB, Glyco luc inh)
Cc1cccc(C(=O)N2CCC(=O)N(C(COCc3cccc(C(F)(F)F)c3)Cc3ccccc3)CC2)c1 (stereo not drawn)	none (no result: NSD2 HMT inh)
C[C@@H]1CCCCO[C@@H](CN(C)C(=O)Nc2cccc3ccccc23)[C@H](C)CN([C@H](C)CO)C(=O)c2cc(NC(=O)CCC(F)(F)F)ccc2O1	PAX8 inh HTS 67 (no result: Shn3 3UTR inh, NSD2 HMT inh, EBV LMP1 NFkB, Glyco luc inh)
CS(=O)(=O)c1ccc(Cl)c(NC(=O)CN2CCCC2c2ccc3c(c2)OCCCO3)c1 (stereo not drawn)	Env fusion inh 61
C[C@H](CO)N1C[C@H](C)[C@@H](CN(C)C(=O)Nc2ccc(C(F)(F)F)cc2)Oc2ccc(NC(=O)Nc3ccc4c(c3)OCO4)cc2C1=O	none (no result: NSD2 HMT inh)
O=C1c2ccccc2C(=O)N1CSc1nnc(Nc2ccccc2F)s1	PAX8 inh HTS 77.6 (no result: Env fusion inh)
C[C@H]1CCCCO[C@H](CN(C)C(=O)Nc2cccc3ccccc23)[C@@H](C)CN([C@@H](C)CO)C(=O)c2cc(NC(=O)CCC(F)(F)F)ccc2O1	PAX8 inh HTS 71 (no result: Shn3 3UTR inh, NSD2 HMT inh, EBV LMP1 NFkB, Glyco luc inh)
COc1ccc(CN(C)C[C@H]2OCCCC[C@@H](C)Oc3ccc(NS(C)(=O)=O)cc3C(=O)N([C@H](C)CO)C[C@H]2C)cc1	none (no result: Shn3 3UTR inh, NSD2 HMT inh, EBV LMP1 NFkB, Glyco luc inh)
C[C@H]1CN([C@@H](C)CO)C(=O)c2cc(-c3ccccc3F)cnc2O[C@H]1CN(C)Cc1cccc(F)c1	none (no result: Shn3 3UTR inh, NSD2 HMT inh, EBV LMP1 NFkB, Glyco luc inh)
C[C@H](NCc1c[nH]c2ccccc12)c1ccccc1	EBV LMP1 NFkB 81
C[C@H](CO)N1C[C@H](C)[C@@H](CN(C)Cc2ccc(C(=O)O)cc2)OCCCC[C@H](C)Oc2ccc(NC(=O)CCCN(C)C)cc2C1=O	none (no result: Env fusion inh, Shn3 3UTR inh, NSD2 HMT inh, EBV LMP1 NFkB, Glyco luc inh)
C=CCN=C1NC(c2ccc(Cl)cc2)C(C(=O)OC)=C(C)N1C (stereo not drawn)	Env fusion inh 55.1 (no result: Shn3 3UTR inh, NSD2 HMT inh, EBV LMP1 NFkB, Glyco luc inh)
CN(C)S(=O)(=O)c1ccc(Cl)c(C(=O)NCC2CCCCC2)c1	none
COc1ccc2cc(-c3cc(C(=O)OCC(=O)Nc4c(C)n(C)n(-c5ccccc5)c4=O)c4ccccc4n3)ccc2c1	EBV LMP1 NFkB 58
O=C(Nc1ccc(Cl)c(Cl)c1)Nc1nnc(CC2=CCCCC2)s1	EBV LMP1 NFkB 70.9
Cn1c(=O)[nH]c(=O)c2c1nc(N(CCO)Cc1ccccc1)n2CCCc1ccccc1	Glyco luc inh 41 (no result: NSD2 HMT inh)
COCCNC(=O)c1cc(S(=O)(=O)N(C)C2CCCCC2)ccc1Cl	Env fusion inh 57.5
COc1ccc(S(=O)(=O)N(C)C[C@@H]2Oc3c(NS(=O)(=O)c4ccccc4)cccc3C(=O)N([C@H](C)CO)C[C@H]2C)cc1	none (no result: Env fusion inh, Shn3 3UTR inh, NSD2 HMT inh, EBV LMP1 NFkB, Glyco luc inh)
COc1ccc(CNc2ncnc3c2[nH]c2cc(OC)c(OC)cc23)cc1	none
C[C@@H]1CN([C@H](C)CO)C(=O)c2cc(C#Cc3cccnc3)cnc2O[C@@H]1CN(C)S(=O)(=O)c1ccccc1F	none (no result: Env fusion inh, Shn3 3UTR inh, NSD2 HMT inh, EBV LMP1 NFkB, Glyco luc inh)
COC(=O)C1=C(C)N(Cc2cccc(C(F)(F)F)c2)C(=NCc2ccc(OC)cc2)NC1c1cccc(C(F)(F)F)c1 (stereo not drawn)	PAX8 inh HTS 77.0 (no result: Shn3 3UTR inh, NSD2 HMT inh, EBV LMP1 NFkB, Glyco luc inh)
COC(=O)C1=C(C)N(C)C(=NCc2ccc(OC)cc2)NC1c1ccc(C(F)(F)F)cc1 (stereo not drawn)	Env fusion inh 55.2 (no result: Shn3 3UTR inh, NSD2 HMT inh, EBV LMP1 NFkB, Glyco luc inh)
O=C(C[C@@H]1CC[C@H]2[C@@H](COC[C@@H](O)CN2C(=O)c2cccnc2)O1)NCc1ccc(Cl)cc1	none (no result: Shn3 3UTR inh, NSD2 HMT inh, EBV LMP1 NFkB, Glyco luc inh)
CC(C)C[C@H]1COCn2nncc2CC[C@@H](Cc2ccccc2)C(=O)N1	Env fusion inh 66[16.7 µM] (no result: Shn3 3UTR inh, NSD2 HMT inh, EBV LMP1 NFkB, Glyco luc inh)
COc1ccc(C(=O)/C=C2/C(=O)Nc3ccccc32)cc1OC	Glyco luc inh 28.8
CC(C)OCCCNc1ncnc2c1[nH]c1ccccc12	Env fusion inh 78 (no result: PAX8 inh HTS)
CCOc1cccc(C(=O)Nc2cccc(-c3nnc(-c4ccc(C)cc4)o3)c2)c1	Glyco luc inh 99 (no result: Env fusion inh, PAX8 inh HTS)
C[C@@H]1CN([C@@H](C)CO)C(=O)c2cc(NC(=O)Cn3cnnn3)ccc2O[C@@H]1CN(C)C	none (no result: Env fusion inh, Shn3 3UTR inh, NSD2 HMT inh, EBV LMP1 NFkB, Glyco luc inh)
O=C(NC1CCCCC1)C12CC3CC(C1)CC(n1cncn1)(C3)C2	EBV LMP1 NFkB 77.6 (no result: Env fusion inh, PAX8 inh HTS)
CCCNC(=O)Nc1ccc2c(c1)C(=O)N(C)C[C@H](OC)[C@H](C)CN(CCC)[C@@H](C)CO2	none (no result: Shn3 3UTR inh, NSD2 HMT inh, EBV LMP1 NFkB, Glyco luc inh)
Cc1ccccc1C(=O)NCCCNC(=O)c1cnccn1	none
Cc1cc(C)c(S(=O)(=O)Nc2nnc(C)s2)c(C)c1	none (no result: Env fusion inh, NSD2 HMT inh, PAX8 inh HTS)
CC[C@@]12C(=O)N(c3cccc(F)c3)C(=O)N1[C@H](c1ccc(Cl)cc1)[C@@H]1C(=O)N(C3CCCCC3)C(=O)[C@@H]12	Env fusion inh 95 (no result: NSD2 HMT inh)
COc1ccc(Nc2ccnc3ccccc23)cc1	none (no result: Env fusion inh, PAX8 inh HTS)
COc1ccc(C(=O)/C=C2/C(=O)Nc3ccccc32)c(OC)c1	Glyco luc inh 33.2
COc1ccc2c(c1)Cc1sc(NC(=O)c3ccco3)nc1-2	none (no result: Env fusion inh, PAX8 inh HTS)
Cn1cc(C2=C(c3ccc(Cl)cc3Cl)C(=O)NC2=O)c2ccccc21	PAX8 inh HTS 92 (no result: NSD2 HMT inh)
C[C@@H]1CCCCO[C@H](CN(C)C(=O)Cc2ccccc2)[C@H](C)CN([C@H](C)CO)C(=O)c2cc(NC(=O)c3ccccc3)ccc2O1	none (no result: Shn3 3UTR inh, NSD2 HMT inh, EBV LMP1 NFkB, PAX8 inh HTS, Glyco luc inh)
COc1ccccc1N(C)S(=O)(=O)c1ccc(Cl)c(C(=O)NCC2(N(C)C)CCCCC2)c1	Env fusion inh 94.6

Assay outcomes as filed in PubChem BioAssay.
